rCAG RNA binder: binders of r(CAG) RNA repeats, primary screen, biochemical, fluorescence. r(CAG) RNA repeat, TO-PRO-1 dye displacement fluorescence. inhibition, % at 3 µM. 1.3% of 370,000 active;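 active means inhibition above the plate cutoff, the mean of all test compounds on that plate plus 3 SD, cut at about 35% in these data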;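 further: 0% = DMSO alone and 100% = 100 µM mitoxantrone as full dye displacement; higher means more dye released from RNA so lower well fluorescence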
NadD block: inhibitors of S. aureus NadD, primary screen, biochemical, colorimetric, uHTS | Nicotinate-nucleotide adenylyltransferase NadD (Staphylococcus aureus N315) | purified NadD enzyme, colorimetric absorbance read-out | inhibition, % at 20 µM | 0.78% of 360,000 active | AID 602399, 2012; in the data active means inhibition above about 26%
MsrA act: bovine MsrA enzyme activators, primary screen, biochemical, absorbance, HTS | purified bovine MsrA, absorbance read-out | activation, % at 10.6 µM | 0.3% of 360,000 active; in the data active means activation above about 7.5%;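 further: 0% = vehicle and 100% = reference activator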
MsrA inh: bovine MsrA enzyme inhibitors, primary screen, biochemical, absorbance, HTS | Methionine sulfoxide reductase A (Bos taurus) | purified bovine MsrA, absorbance read-out | inhibition, % at 15.5 µM | 0.75% of 360,000 active;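 further: 0% = vehicle wells with enzyme and 100% = reference inhibitor wells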
MsrA conf: bovine MsrA inhibitors, retest, confirmation, biochemical, absorbance, HTS | inhibition, % at 15.5 µM | shares compounds with MsrA inh | 41% of 2,300 active | purified bovine MsrA, absorbance read-out;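 further: coupled to thioredoxin reductase with NADPH and selenocystamine and DMSO as substrate; 0% = vehicle only and 100% = full effect of reference inhibitor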
* hit, by the source's call; nt = not tested or not shown. In the library only some 2.7% were active in any assay of this set; here they are far more common. Unless noted, no stated cut-off is given here; in the data, active means inhibition above about 4.5%; inactive means the rest.

SMILES | rCAG RNA binder | NadD block | MsrA act | MsrA inh | MsrA conf
C[C@@H]1CN([C@H](C)CO)S(=O)(=O)c2ccc(Br)cc2O[C@@H]1CN(C)Cc1ccc(C(=O)O)cc1 | 14.1 | 0.0 | -1.4 | -0.7 | nt
CCCS(=O)(=O)NC(=O)C1(C)CCN(C(=O)c2cccnc2Oc2ccccc2)C1 (centres undefined) | 3.2 | -1.9 | -2.4 | -0.8 | nt
Cc1ccc(C(=O)OCC(=O)NC2CCCC(C)C2C)cc1S(=O)(=O)N1CCCCC1 (centres undefined) | 0.8 | -6.9 | -3.1 | 0.1 | nt
O=C(/C=C/c1cccs1)Nc1ccncc1 | -2.1 | -2.7 | -7.4 | 5.9* | 5.3*
Nc1ccc(-c2cnc(-c3ccc(N)cc3)nc2)cc1 | 2.1 | -0.7 | -6.5 | 8.6* | 7.6*
Cc1cc(/C=C(\C#N)C(=O)NCc2ccco2)c(C)n1-c1ccc(C(=O)O)cc1 | 10.2 | 0.4 | -2.7 | 6.8* | 2.7
O=c1cc(Cc2ccccc2)[nH]c(=S)[nH]1 | -0.7 | -4.0 | 1.8 | 0.6 | nt
O=c1[nH]c(/C=C/c2ccccc2Cl)c([N+](=O)[O-])c(=O)[nH]1 | 6.8 | 2.3 | -2.8 | 3.4 | nt
COc1cc(/C=C/C(=O)NC(=O)c2ccccc2O)ccc1O | 4.0 | -3.5 | -4.5 | 5.6* | 4.2
O=[N+]([O-])c1ccc(Nc2ccccn2)c([N+](=O)[O-])c1 | 2.1 | 3.5 | -13.4 | 5.3* | 3.6
CCOC(=O)C1CCCN(C(=O)c2cnn3c(C(F)F)cc(-c4ccc(C)cc4)nc23)C1 (centres undefined) | -9.6 | -4.2 | 5.6 | 29.1* | 23.1*
O=S(=O)(c1cccc(-c2n[nH]c(=S)n2-c2ccc(OC(F)(F)F)cc2)c1)N1CCOCC1 | 15.1 | 12.7 | 4.2 | 0.3 | nt
Cc1cccc(C(=O)Nc2ccc(C(=O)N/N=C/c3ccc(C)o3)cc2)c1 | 3.8 | -2.9 | -12.4 | 6.4* | 4.3
CCOC(=O)C1=C(C)N=c2s/c(=C/c3cccc([N+](=O)[O-])c3O)c(=O)n2C1c1ccccc1 (centres undefined) | 33.1 | 23.5 | -4.6 | 0.2 | nt
O=C1NC(=S)N/C1=C/c1cc([N+](=O)[O-])ccc1N1CCOCC1 | 4.1 | -1.7 | -3.8 | 5.0* | 3.0
CC(C)Cn1cnc2c(Sc3c([N+](=O)[O-])ncn3C)nc(N)nc21 | 0.7 | 0.4 | -2.2 | 7.7* | 4.3
Cc1ccccc1-c1c(C)oc2cc(O)ccc2c1=O | 1.5 | -1.4 | -5.8 | 4.9* | 2.0
CCc1c(O)nc(SCC(=O)Nc2ccc(Cl)cc2)n(-c2ccccc2)c1=O | 9.9 | -7.2 | -4.4 | 2.9 | nt
Cn1cc(S(=O)(=O)NC2CCCCC2)c(=O)n(C)c1=O | -0.9 | -4.1 | 1.0 | 0.2 | nt
O=C(COc1ccccc1)Nc1cc(NC(=O)COc2ccccc2)cc(C(=O)O)c1 | 33.6 | -4.9 | -1.2 | -0.6 | nt
COc1cc(/C=N/Nc2ccccn2)cc(OC)c1O | 2.8 | 3.7 | -4.3 | 6.0* | 4.5
CC(NC(=O)c1ccccc1Br)c1nnc(SCC(=O)NC2CCCCC2)n1C (centres undefined) | -1.3 | -9.0 | -3.0 | 0.2 | nt
Cc1[nH]c2ccccc2c1/C=N/NC(=O)c1ccccc1 | 2.3 | -8.4 | -2.1 | 6.2* | 4.5
O=C(c1ccccc1)N1CCN(c2ccc(N3CCOCC3)nn2)CC1 | -3.1 | -5.8 | -4.0 | -0.2 | nt
CC(=O)c1ccc(OCCCC(=O)Nc2nnc(C3CC3)s2)cc1 | 0.3 | 0.6 | -1.9 | 0.1 | nt
SMILES | rCAG RNA binder | NadD block | MsrA act | MsrA inh | MsrA conf
CCn1nc(C)cc1C(=O)Sc1cccc(Br)c1 | 4.7 | -0.5 | -2.5 | 0.1 | nt
NS(=O)(=O)c1ccc2c(c1)C(=NO)c1cc(S(N)(=O)=O)ccc1-2 | 4.7 | -2.5 | 2.0 | -0.7 | nt
O=C(Cc1ccccc1)N[C@@H](Cc1ccccc1)C(=O)O | 5.0 | -0.5 | -3.0 | 1.1 | nt
O=C1CC(C(=O)Nc2ccc(F)cc2)S/C(=N\N=C\c2ccco2)N1 (centres undefined) | 9.9 | -0.4 | -4.9 | 6.3* | 5.0*
CCCOc1ccc(C2C(C(=O)c3cc4ccccc4o3)=C(O)C(=O)N2c2cc(C)on2)cc1 (centres undefined) | 31.3 | 10.4 | -8.7 | 1.1 | nt
C/C(=C\c1ccc2c(c1)OCO2)C(=O)c1c(C)cc(C)[nH]c1=O | -1.5 | -2.1 | -6.5 | 5.5* | 3.3
CC(C)Cc1nc(SCC(=O)NCC2CCCO2)c2c(=O)n(C)c(=O)n(C)c2n1 (centres undefined) | -5.7 | -4.5 | 0.7 | 2.0 | nt
COc1ccc(N(CCC#N)C(=O)/C(C#N)=C/c2cccs2)cc1 | 0.9 | -1.3 | -4.4 | 5.5* | 2.2
O=C(N/N=C/C(Cl)=C/c1ccc([N+](=O)[O-])cc1)C(=O)Nc1cccc(C(=O)O)c1 | 18.4 | 4.4 | -5.3 | 9.2* | 5.3*
CC(=O)N(C(C)=O)S(=O)(=O)c1ccc(N=NN2CCCCC2)cc1 | 4.0 | -4.2 | -2.4 | 5.0* | 3.9
Fc1cccc(/C=N/Nc2nc3ccccc3[nH]2)c1 | 8.3 | nt | nt | 4.7* | 4.0
Cc1ccnc(NS(=O)(=O)c2ccc(NC(=O)/C=C/c3cccs3)cc2)n1 | 9.1 | 3.5 | -16.8 | 5.9* | 4.2
Cc1cc(C(=O)N/N=C/C=C/c2cccc([N+](=O)[O-])c2)n[nH]1 | 3.0 | -1.9 | -3.0 | 5.9* | 3.7
NC(=O)c1ccsc1NC(=O)COC(=O)/C=C/c1ccccc1[N+](=O)[O-] | 4.1 | -5.4 | -1.5 | 11.5* | 9.4*
COCCNC(=O)Cn1cc(C(=O)c2ccco2)c2ccccc21 | -2.5 | -2.3 | -4.6 | 7.2* | 2.5
Nc1ccc(-c2nc3ncccc3o2)cc1 | 0.1 | 5.7 | -5.7 | 6.9* | 4.6*
COCc1nnc(NC(=O)c2sc3ccccc3c2Cl)s1 | 12.9 | -4.8 | -3.7 | 5.0* | 3.0
CC(C)(C)NC(=O)CCN(/N=C/c1ccccc1F)C1=NS(=O)(=O)c2ccccc21 | -3.3 | -3.5 | -1.6 | 0.2 | nt
Fc1ccccc1/C=N/Nc1ncnc2nc[nH]c12 | 3.9 | -1.1 | -4.8 | 8.9* | 3.7
COc1ccc(NC(=O)C2=CC(c3ccc(OC)cc3)=NS(=O)(=O)N2C)cc1 | 6.5 | -5.7 | -2.1 | 5.4* | 2.0
c1ccc(Cn2c(SC3CCCCC3)nnc2-c2cccnc2)cc1 | -1.9 | nt | nt | nt | nt
COc1ccc(CNC(=O)Cn2nnc3ccccc3c2=O)cc1 | 0.8 | -6.0 | -4.0 | -1.0 | nt
CCc1ccc(C(=O)NNC(=S)Nc2ccc(S(N)(=O)=O)cc2)s1 | 14.9 | 6.6 | 2.3 | 4.9* | 2.2
Cc1ccc2cc(/C=N/NC(=O)CN3CCOCC3)c(Cl)nc2c1 | 3.8 | 0.8 | -3.1 | 5.0* | 2.5
CC(OC(=O)C1=Cc2ccccc2OC1)C(=O)NC1CCCC1 (centres undefined) | 1.6 | 4.2 | -2.8 | 0.1 | nt
SMILES | rCAG RNA binder | NadD block | MsrA act | MsrA inh | MsrA conf
C=CCN(CC=C)C(=S)NC(=O)/C=C/c1ccc(OC)cc1 | 5.6 | -3.0 | -8.6 | 4.8* | 1.8
CCOc1ccc(N(C)S(=O)(=O)c2cc(-c3cc(C)no3)ccc2CC)cc1 | 0.7 | 1.9 | -2.3 | 14.8* | 15.3*
COc1ccc(/C=C/C(=O)c2ccc(C(=O)/C=C/c3ccc(OC)c(OC)c3)cc2)cc1OC | 17.1 | -4.9 | -3.5 | 1.6 | nt
O=S(=O)(c1cccc2cccc(Cl)c12)N1CCCC1 | -2.4 | -0.3 | -2.9 | 0.7 | nt
COc1cccc(Oc2nnnn2-c2ccccc2)c1 | -0.5 | -0.3 | -3.1 | 4.7* | 1.2
COc1ccc(C2=NS(=O)(=O)N(C)C(C(=O)NC3CCCC3)=C2)cc1 | -1.7 | 2.8 | -1.8 | 6.1* | 1.6
Cc1[nH]c2ccccc2c1/C=N/NC(=O)c1ccc(N)cc1 | -0.6 | -4.1 | -4.5 | 5.5* | 4.7*
COc1ccc(CC(=O)N/N=C/C=C/c2ccc3c(c2)OCO3)cc1OC | -2.4 | 1.7 | -5.9 | 5.9* | 4.0
C#Cc1cccc(Nc2nc(NCCOC)nc3ccsc23)c1 | 2.0 | 6.1 | -3.6 | 12.4* | 10.8*
